In PubChem BioAssay AID651791 (National Center for Advancing Translational Sciences (NCATS), 2012) one finds activity change, negative = inhibition and Potency data, which are given here for 37 compounds.

Records with an inconclusive call do not appear. Activity calls are given as the source filed them. Calls come from the whole dose curve; as a rule, active = well fitted inhibition curve with a large enough effect; inconclusive = small, poorly fitted or top-dose-only effect; inactive = no such curve, though single readings can be large or run the other way.
Potency is the fitted concentration of half-maximal effect.

The experiment can be described thus: InCell qHTS Assay for Inhibitors of the mTORC1 Signaling Pathway in MEF (Tsc2-/-, p53-/-) Cells: Hit Validation.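 Note: phospho-S6 Ser235/236 signal normalized to propidium iodide cell count per well; nearly all actives have a fitted effect of over 75% in size.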 As to conditions: phospho-rpS6 immunofluorescence, 24 h; activity change, negative = inhibition: at 38.3 µM (top of the series).
Regarding `COc1cc(CNc2ccc3c(c2)ncn3C(C)C)cc(OC)c1OC`, the activity change, negative = inhibition is -100%.

For the compound `CCN1C(=O)c2ccccc2Sc2ccc(NC(=O)Cc3ccc(OC)cc3)cc21`, the activity change, negative = inhibition is -100%.

Turning to `O=C(Nc1ccc(-c2cc(C(F)(F)F)nn2-c2ccccc2)cc1)c1cccc(F)c1`, the activity change, negative = inhibition is -100%.

For `COc1ccc(N(C)C(=O)c2cc(S(=O)(=O)N3CCc4ccccc43)cn2C)c(OC)c1`, the activity change, negative = inhibition was -100%.

`CC(C)c1ccc(NS(=O)(=O)c2ccc3nc(-c4ccccc4)[nH]c3c2)cc1`: the activity change, negative = inhibition is -100%.

Regarding `COc1ccc(OC)c(Nc2c3c(nc4ccccc24)CCC3)c1`, the activity change, negative = inhibition was -25.7%.

On to `COc1ccc(C)cc1NC(=O)CCNS(=O)(=O)c1cccc2nonc12`, for which the activity change, negative = inhibition was -100%.

`COc1ccc(Nc2cc(C)nc(-n3nc(C)cc3C)n2)cc1Cl`: the activity change, negative = inhibition is -100%.

Regarding `COCCCNC(=O)c1ccc(CSc2nc3cccnc3n2Cc2ccc(OC)cc2)cc1`, the activity change, negative = inhibition is -100%.

For `COc1ccc(C(=O)N2CCN(C(=O)COc3ccc(Br)cc3)CC2)cc1OC`, the activity change, negative = inhibition is -100%.

`CCOC(=O)c1c(NC(=O)c2ccc(S(=O)(=O)N3CCC(C)CC3)cc2)sc2c1CCN(C)C2`: the activity change, negative = inhibition was determined as 1.72%.

Regarding `CCOC(=O)c1ccc(-c2ccc(/C=C(\C#N)c3nc4ccc(C)cc4[nH]3)o2)cc1`, the activity change, negative = inhibition is -100%.

`COc1ccc2nc(NC(=O)c3nc(S(=O)(=O)Cc4ccccc4F)ncc3Cl)sc2c1`: the Potency is 2.33 µM (active).

For `CCOc1ccc(Nc2nc(-c3cccc(Cl)c3)c3c(n2)-c2ccccc2OC3)cc1`, the activity change, negative = inhibition is -100%.

Consider `Cc1cccc(NS(=O)(=O)c2ccc3[nH]c4c(c3c2)CCCCCC4)c1`, for which the activity change, negative = inhibition was -100%.

For `COc1ccc(OC)c(NC(=O)c2nc(S(=O)(=O)Cc3ccc(F)cc3)ncc2Cl)c1`, the Potency is 2.61 µM (active).

Turning to `CCC(Sc1nncn2c1cc1oc(C)cc12)C(=O)Nc1ccc(F)cc1` (configuration not stated), the activity change, negative = inhibition was -100%.

In the case of `O=C(Cn1c(=O)n(Cc2ccc3c(c2)OCO3)c(=O)c2ccc(C(=O)NC3CCCCC3)cc21)Nc1ccccc1F`, the Potency is 5.21 µM (active).

For the compound `O=C(Nc1ccc2oc(-c3ccc4ccccc4c3)nc2c1)c1cc(Br)ccc1Cl`, the Potency is 18.5 µM (active).

Consider `COc1ccc(NC(=O)c2c(NC(=O)COc3ccccc3)sc3c2CCC(C)C3)cc1` (configuration not stated), for which the activity change, negative = inhibition was -100%.

With `Cc1cccc(NC(=O)Cn2cc(C(=O)c3ccco3)c3ccccc32)c1C`, the activity change, negative = inhibition was -100%.

With `CCOc1ccc(NC(=O)CN2C(=O)C(c3ccc(Cl)cc3)=NC2(C)C)cc1`, the activity change, negative = inhibition was -100%.

Take `COc1ccc(NC(=O)c2ccco2)cc1NC(=O)COc1ccccc1Cl`: the activity change, negative = inhibition is -100%.

As for `COc1ccc2c(CNCCc3cccs3)c(C(=O)O)n(Cc3ccc(F)cc3Cl)c2c1`, the activity change, negative = inhibition was -100%.

`CC(C)CCNC(=O)Nc1ccc2c(c1)N(C)C(=O)c1ccccc1S2`: the activity change, negative = inhibition was -100%.

Consider `CCCCS(=O)(=O)c1oc(-c2cccs2)nc1S(=O)(=O)c1ccc(F)cc1`, for which the Potency was 3.29 µM (active).

`CCOc1ccc(S(=O)(=O)N(C(=O)c2ccncc2)c2ccc3oc(C)c(C(=O)OC)c3c2)cc1`: the activity change, negative = inhibition is -100%.

As to `Cc1ccc(-c2nc3sccn3c2Nc2ccc(C)c(C)c2)cc1`, the activity change, negative = inhibition is -100%.

Turning to `CCOc1ccc(CC(=O)NC2CC(=O)N(c3ccc4c(c3)OCCO4)C2)cc1` (configuration not stated), the activity change, negative = inhibition was -100%.

For `COc1ccc(-c2noc(CSc3nc(N)cc(=O)[nH]3)n2)cc1`, the activity change, negative = inhibition is -100%.

`CCN(CC)CC(C)CNC(=O)c1cc(-c2ccc(Br)s2)nc2ccccc12` (configuration not stated): the activity change, negative = inhibition is -14.3%.

Take `COc1ccccc1-c1cc(C(=O)Nc2cc(OC)c(OC)c(OC)c2)no1`: the activity change, negative = inhibition came out at 1.72%.

For the compound `COC(=O)c1ccccc1NC(=O)CSc1n[nH]c(CC(C)C)n1`, the activity change, negative = inhibition is -100%.

`COc1ccccc1C1C=C(c2ccc(Cl)cc2)Nc2nc(-c3ccc(Cl)cc3)nn21` (configuration not stated): the activity change, negative = inhibition was -100%.

Regarding `Cc1oc2ccc(O)c(CN3CCCC(C)C3)c2c1C(=O)Nc1ccccc1` (configuration not stated), the activity change, negative = inhibition was -29.6%.

As for `CCS(=O)(=O)c1ncc(Cl)c(C(=O)Nc2ccc(S(=O)(=O)N(C)c3ccccc3)cc2)n1`, the Potency is 1.85 µM (active).

In the case of `CCCSc1oc(-c2ccco2)nc1S(=O)(=O)c1ccc(Br)cc1`, the activity change, negative = inhibition is -100%.
